Results published in the supplement of paper PMC9254222.
Whole data set: some 1,100 compounds, median “Renilla luciferase signal (cell health) relative to plate median” near 0.97, cut for the highest 2% near 1.6. The entries come from a sample that favours the highest values as a whole.

Tested on: HEK293T (UBE3A T485A transfected, BAR Wnt reporter)
Assay: Renilla luciferase signal (cell health) relative to plate median (fold (linear ratio)); higher = higher Renilla signal
Details: 24 h
In short: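 HEK293T cells carrying a transfected BAR firefly luciferase Wnt reporter, TK-Renilla and an expression plasmid were exposed to chemicals at 0.01–100 uM for 24 h, with dosing four hours after transfection. Readout used Dual-Glo luciferase. The firefly/Renilla ratio defined Wnt activity and raw Renilla defined cell health, each median-centred per plate. Figures are means of four biological replicates.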

Compound	Renilla luciferase signal (concentration: 0.01 uM)	Renilla luciferase signal (concentration: 0.1 uM)	Renilla luciferase signal (concentration: 1 uM)	Renilla luciferase signal (concentration: 10 uM)	Renilla luciferase signal (concentration: 100 uM)
CCc1cnc(C2=NC(C)(C(C)C)C(=O)N2)c(C(=O)O)c1 (stereo not drawn) [Imazethapyr]	1.11	0.962	0.96	0.991	1.58
CC1=NNC(=O)N(/N=C/c2cccnc2)C1 [Pymetrozine]	0.89	0.911	0.966	0.97	1.45
Cc1ccn2nc(S(=O)(=O)Nc3c(F)cccc3F)nc2n1 [Flumetsulam]	0.963	1.07	0.959	1.07	1.67
CCCCNC(=O)OCC#CI [3-Iodo-2-propynyl-N-butylcarbamate]	0.922	0.986	0.947	0.822	0.0151
C[C@]12CCC(=O)C[C@@H]1CC[C@@H]1[C@@H]2CC[C@]2(C)[C@@H](O)CC[C@@H]12 [5alpha-Dihydrotestosterone]		0.867	0.848	1	2.06
CC(C)(C)c1ccccc1O [2-tert-Butylphenol]		0.823	0.913	0.724	0.378
CCOP(=S)(OCC)SCSP(=S)(OCC)OCC [Ethion]		0.929	0.935	0.973	1.13
c1nc[nH]n1 [1H-1,2,4-Triazole]		0.873	0.956	0.885	1.12
COP(N)(=O)SC (stereo not drawn) [Methamidophos]	1.08	0.989	1.14	1.04	2.27
O=C(Nc1ccc2[nH]ccc2c1)c1cc2cc(F)ccc2n1Cc1cccc(F)c1		1.07	1.02	0.543	0.0428
Nc1ccc(/N=N/c2ccccc2)cc1 [4-Aminoazobenzene]		0.476	0.565	0.351	0.181
CCC(C)c1ccc(O)cc1 (stereo not drawn) [4-(Butan-2-yl)phenol]		1.03	1.04	0.967	1.21
CCCN(CCC)c1c([N+](=O)[O-])cc(S(N)(=O)=O)cc1[N+](=O)[O-] [Oryzalin]	1.08	0.918	0.931	0.876	0.99
CC1COC(Cn2cncn2)(c2ccc(Oc3ccc(Cl)cc3)cc2Cl)O1 (stereo not drawn) [Difenoconazole]	1.03	1.07	0.923	0.485	0.152
CCCSP(=O)(OCC)SCCC [Ethoprop]	1.13	0.976	1.08	1.1	1.86
CCOC(=O)COc1cc(-c2nn(C)c(OC(F)F)c2Cl)c(F)cc1Cl [Pyraflufen-ethyl]	0.786	0.651	0.92	0.846	1.17
C#CC(C)(C)NC(=O)c1cc(Cl)cc(Cl)c1 [Propyzamide]	1.38	1.2	1.12	1.09	1.72
COc1cc(C=O)cc2c1[C@H](COC(N)=O)[C@]1(OC(C)=O)ON2C[C@H]2[C@@H]1N2C(C)=O		0.566	0.0435	0.0233	0.0248
CN(C)NC(=O)CCC(=O)O [Daminozide]	0.728	0.735	0.928	0.807	1.39
c1cc2c3c(cccc3c1)CC2 [Acenaphthene]		1.17	1.26	1.14	1.68
CN(C)C(=S)[S-].CN(C)C(=S)[S-].[Zn+2] [Ziram]		0.814	0.726	0.999	0.0214

Compound	Renilla luciferase signal (concentration: 0.01 uM)	Renilla luciferase signal (concentration: 0.1 uM)	Renilla luciferase signal (concentration: 1 uM)	Renilla luciferase signal (concentration: 10 uM)	Renilla luciferase signal (concentration: 100 uM)
CC(C)COC(=O)c1ccccc1C(=O)OCC(C)C [Diisobutyl phthalate]		0.825	0.827	0.867	1.01
CC(C)(C)c1cc(C(C)(C)C)c(O)c(C(C)(C)C)c1 [2,4,6-Tris(tert-butyl)phenol]		0.951	1.04	1.18	1.73
COc1nc(NC(C)C)nc(NC(C)C)n1 [Prometon]	0.865	0.628	0.707	1.02	1.41
COCc1cnc(C2=NC(C)(C(C)C)C(=O)N2)c(C(=O)O)c1 (stereo not drawn) [Imazamox]	0.649	0.799	0.965	0.977	2.3
CCN(CC)N=O [N-Nitrosodiethylamine]		1.02	0.957	1.07	1.08
CCNc1nc(NC(C)C)nc(SC)n1 [Ametryn]	0.34	0.318	0.3	0.543	1.78
COc1cc2c(c(OC)c1OC)-c1ccc(OC)c(=O)cc1[C@@H](NC(C)=O)CC2 [Colchicine]		0.0537	0.036	0.0452	0.0414
CCNc1nc(Cl)nc(NC(C)C)n1 [Atrazine]	0.72	0.693	0.877	0.729	1.18
CS/C(C)=N/OC(=O)N(C)SN(C)C(=O)O/N=C(\C)SC [Thiodicarb]	1	0.646	0.895	0.91	0.0128
CC(c1ccc(O)cc1)(c1ccc(O)cc1)c1ccc(O)cc1 [4,4',4"-Ethane-1,1,1-triyltriphenol]		0.468	0.58	0.509	0.0116
O=C(O)C(F)(F)C(F)(F)C(F)(F)C(F)(F)C(F)(F)C(F)(F)C(F)(F)C(F)(F)C(F)(F)C(F)(F)F [Perfluoroundecanoic acid]		0.861	0.837	0.868	0.248
CCCN(CC)CC1COC2(CCC(C(C)(C)C)CC2)O1 (stereo not given) [Spiroxamine]	0.835	1.34	1.13	1.06	0.0856
Oc1ccc2ccc3cccc4ccc1c2c34 [1-Hydroxypyrene]		1.01	1.06	1.09	0.811
O=C(Nc1ccccc1)Nc1cnns1 [Thidiazuron]	1.1	1.07	1	0.921	0.135
CCOc1ccc(C(C)(C)COCc2cccc(Oc3ccccc3)c2)cc1 [Etofenprox]		1.01	1.12	0.95	1.14
CCNC(=O)NC(=O)/C(C#N)=N/OC [Cymoxanil]	1.26	1.16	1.08	1.15	2.39
CCCOC/C(=N\c1ccc(Cl)cc1C(F)(F)F)n1ccnc1 [Triflumizole]	0.984	0.937	0.992	0.929	1.45
O=C(O)COc1nc(Cl)c(Cl)cc1Cl [Triclopyr]	0.99	0.979	0.95	1.02	1.84
CCCCOC(=O)c1ccccc1C(=O)OCc1ccccc1 [Benzyl butyl phthalate]		1.05	1.23	1.28	1.04
O=C1C2CC=CCC2C(=O)N1SC(Cl)(Cl)Cl (stereo not drawn) [Captan]	1.19	1.04	0.975	1.02	0.036
O=[N+]([O-])c1ccccc1 [Nitrobenzene]		0.931	0.977	0.817	0.932

Compound	Renilla luciferase signal (concentration: 0.01 uM)	Renilla luciferase signal (concentration: 0.1 uM)	Renilla luciferase signal (concentration: 1 uM)	Renilla luciferase signal (concentration: 10 uM)	Renilla luciferase signal (concentration: 100 uM)
CS(=O)(=O)NC(=O)c1cc(Oc2ccc(C(F)(F)F)cc2Cl)ccc1[N+](=O)[O-] [Fomesafen]		0.998	1.11	1.03	1.19
CNC(=O)ON=CC(C)(C)SC [Aldicarb]	1.1	0.924	0.97	0.918	1.72
O=[N+]([O-])c1ccc(Cl)cc1 [1-Chloro-4-nitrobenzene]		0.98	0.976	0.993	1.1
Cc1ccccc1N [2-Methylaniline]		1.15	1.29	1.25	1.25
CC12CC1(C)C(=O)N(c1cc(Cl)cc(Cl)c1)C2=O (stereo not given) [Procymidone]		0.813	1.07	1.07	1.27
CC1(C)C(C=C(Cl)Cl)C1C(=O)OC(C#N)c1ccc(F)c(Oc2ccccc2)c1 (stereo not given) [Cyfluthrin]	1.01	1.31	1.27	0.975	1.1
C1=CCCC=CCCC=CCC1 [1,5,9-Cyclododecatriene]		0.691	0.775	0.813	1.02
CCCCCCCCCc1ccc(O)cc1 [4-Nonylphenol, branched]		1	0.945	1.06	0.973
NCCO.O=C(O)c1nc(Cl)ccc1Cl [Clopyralid-olamine]	1.41	1.18	1.06	1.2	1.53
O=C1C2(Cl)C3(Cl)C4(Cl)C(Cl)(Cl)C5(Cl)C3(Cl)C1(Cl)C5(Cl)C24Cl (stereo not drawn) [Kepone]		1.03	0.982	1	1.33
CNC(=O)Oc1cccc2c1OC(C)(C)C2 [Carbofuran]		1.05	1.01	0.953	0.523
CC(C)N(C(=O)SCC(Cl)=C(Cl)Cl)C(C)C [Tri-allate]	1.05	1.11	1.06	1.06	1.76
Fc1ccc(Oc2ccnc3cc(Cl)cc(Cl)c23)cc1 [Quinoxyfen]	0.918	0.865	0.93	1.03	0.994
CCCCOC(=O)[C@@H](C)Oc1ccc(Oc2ccc(C#N)cc2F)cc1 [Cyhalofop-butyl]	1.03	1.04	0.889	1.03	0.226
[Na+].[O-][Cl+][O-] [Sodium chlorite]		1.07	0.996	1.06	1.34
ClC(Cl)=C(c1ccc(Cl)cc1)c1ccc(Cl)cc1		0.978	1.09	1.13	1.33
CCC(CC)Nc1c([N+](=O)[O-])cc(C)c(C)c1[N+](=O)[O-] [Pendimethalin]	0.981	0.996	0.843	1.02	0.801
Nc1c(Cl)c(Cl)nc(C(=O)O)c1Cl [Picloram]	1.22	0.925	1.11	1.09	1.33
CNC(=O)ON=C(C)SC [Methomyl]	0.945	0.951	1.1	1.04	1.25
